# Data taken from article PMC5540273 (PLoS ONE, 2017).
# System: TYK2(JH2domain-pseudokinase)
# Conditions: concentration: 1 μM, replicates: in singlicate; n = 1
# 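Note: KINOMEscan kinase panel screen.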
row,Compound,%Inh [%]
1,Cl.c1ccc(Cn2cnc3cc(Nc4ncnc5ccccc45)ccc32)cc1 [GW272142],21
2,O=C(Nc1ccc2c(c1)OCO2)NC1CCN(c2ccnc(NCc3ccc(F)cc3)n2)CC1 [GSK1379859],0
3,CCn1c(-c2ccoc2)nc2cnccc21 [SB-733887],50
4,COc1cc2nccc(Nc3ccc(OCc4ccc(NC(C)=O)cc4)cc3)c2cc1OC.Cl [GW440135],5
5,CCC(=O)c1c(-c2ccccc2)c2cc(Cl)ccc2c(=O)n1Cc1cc(S(C)(=O)=O)n(CC(F)F)n1,0
6,Nc1nc(-c2ccccc2F)c(-c2ccnc3ccccc23)s1 [GW560459],32
7,COc1ccc(-c2coc3ccc(-c4nnc(SCc5cccc(C#N)c5)o4)cc23)cc1,0
8,CCn1c(-c2nonc2N)nc2ccccc21 [SB-693162/GW549034],25
9,Nc1ncnc2c1ncn2-c1cccc(F)c1 [SKF-97560],35
10,COc1cc2ncn(-c3cc(OCc4ccc(S(C)(=O)=O)cc4)c(C(N)=O)s3)c2cc1OC [GW869979],11
11,Cc1c(Cn2c(C)nn3c(=O)cc(N4CCO[C@H](C)C4)nc23)cccc1C(F)(F)F [GSK2373690],0
12,COC(=O)c1c(-c2ccccc2)c2cc(Br)ccc2c(=O)n1Cc1ccc(S(C)(=O)=O)cc1,15
13,COc1cc2ncn(-c3cc(OCc4ccncc4Br)c(C(N)=O)s3)c2cc1OC [GW854278],5
14,O=C1NC(=O)C(c2ccccc2)=C1Nc1cccc(O)c1 [SB-390534],0
15,COc1ccc(CNC(=O)NC2CCN(c3ccnc(Nc4ccc(F)cc4)n3)C2)cc1 (centres unmarked) [GSK1379706],23
16,COc1cc2nccc(Nc3cccc(Oc4ccccc4)c3)c2cc1OC.Cl [GW284543],0
17,Cc1nnc(-c2ccc(C)c(-c3ccc(C(=O)O)cc3)c2)o1 [GW608005],8
18,Cc1cccc(-c2nc(Nc3ccc4c(cnn4C)c3)c3ccccc3n2)n1 [GW876731],39
19,Cc1nc(N(C)[C@H]2CN(C(=O)CC#N)CC[C@H]2C)c2cc[nH]c2n1,0

row,Compound,%Inh [%]
1,COc1cc(Nc2ccnc3ccc(C(F)(F)F)cc23)cc(OC)c1OC [GW577382],0
2,COc1cccc(-n2cnc3c(N)ncnc32)c1 [SKF-97416],40
3,COc1ccc(-c2cc3c(C)nc(N)nc3n([C@H]3CC[C@H](OCCO)CC3)c2=O)cn1,0
4,COc1cc2ncn(-c3cc(OCCCc4ccccc4)c(C(N)=O)s3)c2cc1OC [GSK205189],0
5,CN1C(=O)C(Nc2ccccc2)=C(c2ccccc2)C1=O [SB-300079],17
6,O=C(NCc1cccs1)c1cc(C(=O)c2c(Cl)cccc2Cl)c[nH]1 [GW823670],0
7,CCCNC(=O)Nc1ccc(Oc2ncnc3ccn(C)c23)cc1,22
8,Nc1nccc2scc(-c3ccc4c(c3)CCN4C(=O)Cc3ccccc3)c12 [GSK2576924],0
9,CCC(=O)c1c(-c2ccccc2)c2cc(Cl)ccc2c(=O)n1Cc1cc(S(C)(=O)=O)n(CCC(C)(C)O)n1,6
10,Nc1nc(N)c2nc(-c3ccccc3)[nH]c2n1 [SKF-12778],74
11,COc1ccc(-c2cc3c(C)nc(N)nc3n([C@H]3CC[C@H](O)CC3)c2=O)cn1,0
12,Cc1ccccc1COc1cc(-n2cnc3cc(Cl)ccc32)sc1C(N)=O [GW813349],5
13,COc1ccc(-n2cnc3c(N)ncnc32)cc1 [SKF-97236],24
14,COC(=O)c1c(-c2ccccc2)c2cc(C)ccc2c(=O)n1Cc1ccccc1,0
15,O=C(Nc1n[nH]c2cc(-c3ccccc3F)ccc12)C1CC1 [SB-733371],0
16,COc1cc(Nc2nccc(N3CCC(NC(=O)C4COc5ccccc5O4)C3)n2)cc(OC)c1OC (centres unmarked) [GSK1379761],29
17,O=C(Nc1n[nH]c2nc(-c3ccccc3)c(Cl)cc12)C1CC1 [SB-734909],16
18,O=c1cc(N2CCOCC2)nc2n(Cc3ccc(F)c(Cl)c3)ccn12 [GSK2297099],15

# System: TYRO3
# Conditions: concentration: 1 μM, replicates: in singlicate; n = 1
row,Compound,%Inh [%]
1,Cl.c1ccc(Cn2cnc3cc(Nc4ncnc5ccccc45)ccc32)cc1 [GW272142],0
2,O=C(Nc1ccc2c(c1)OCO2)NC1CCN(c2ccnc(NCc3ccc(F)cc3)n2)CC1 [GSK1379859],0
3,CCn1c(-c2ccoc2)nc2cnccc21 [SB-733887],0
4,COc1cc2nccc(Nc3ccc(OCc4ccc(NC(C)=O)cc4)cc3)c2cc1OC.Cl [GW440135],0
5,CCC(=O)c1c(-c2ccccc2)c2cc(Cl)ccc2c(=O)n1Cc1cc(S(C)(=O)=O)n(CC(F)F)n1,0
6,Nc1nc(-c2ccccc2F)c(-c2ccnc3ccccc23)s1 [GW560459],0
7,COc1ccc(-c2coc3ccc(-c4nnc(SCc5cccc(C#N)c5)o4)cc23)cc1,0
8,CCn1c(-c2nonc2N)nc2ccccc21 [SB-693162/GW549034],0
9,Nc1ncnc2c1ncn2-c1cccc(F)c1 [SKF-97560],9
10,COc1cc2ncn(-c3cc(OCc4ccc(S(C)(=O)=O)cc4)c(C(N)=O)s3)c2cc1OC [GW869979],19
11,Cc1c(Cn2c(C)nn3c(=O)cc(N4CCO[C@H](C)C4)nc23)cccc1C(F)(F)F [GSK2373690],22
12,COC(=O)c1c(-c2ccccc2)c2cc(Br)ccc2c(=O)n1Cc1ccc(S(C)(=O)=O)cc1,1
13,COc1cc2ncn(-c3cc(OCc4ccncc4Br)c(C(N)=O)s3)c2cc1OC [GW854278],11
14,O=C1NC(=O)C(c2ccccc2)=C1Nc1cccc(O)c1 [SB-390534],0
15,COc1ccc(CNC(=O)NC2CCN(c3ccnc(Nc4ccc(F)cc4)n3)C2)cc1 (centres unmarked) [GSK1379706],0
16,COc1cc2nccc(Nc3cccc(Oc4ccccc4)c3)c2cc1OC.Cl [GW284543],0
17,Cc1nnc(-c2ccc(C)c(-c3ccc(C(=O)O)cc3)c2)o1 [GW608005],0
18,Cc1cccc(-c2nc(Nc3ccc4c(cnn4C)c3)c3ccccc3n2)n1 [GW876731],5
19,Cc1nc(N(C)[C@H]2CN(C(=O)CC#N)CC[C@H]2C)c2cc[nH]c2n1,18

row,Compound,%Inh [%]
1,COc1cc(Nc2ccnc3ccc(C(F)(F)F)cc23)cc(OC)c1OC [GW577382],0
2,COc1cccc(-n2cnc3c(N)ncnc32)c1 [SKF-97416],0
3,COc1ccc(-c2cc3c(C)nc(N)nc3n([C@H]3CC[C@H](OCCO)CC3)c2=O)cn1,0
4,COc1cc2ncn(-c3cc(OCCCc4ccccc4)c(C(N)=O)s3)c2cc1OC [GSK205189],0
5,CN1C(=O)C(Nc2ccccc2)=C(c2ccccc2)C1=O [SB-300079],0
6,O=C(NCc1cccs1)c1cc(C(=O)c2c(Cl)cccc2Cl)c[nH]1 [GW823670],0
7,CCCNC(=O)Nc1ccc(Oc2ncnc3ccn(C)c23)cc1,0
8,Nc1nccc2scc(-c3ccc4c(c3)CCN4C(=O)Cc3ccccc3)c12 [GSK2576924],0
9,CCC(=O)c1c(-c2ccccc2)c2cc(Cl)ccc2c(=O)n1Cc1cc(S(C)(=O)=O)n(CCC(C)(C)O)n1,0
10,Nc1nc(N)c2nc(-c3ccccc3)[nH]c2n1 [SKF-12778],0
11,COc1ccc(-c2cc3c(C)nc(N)nc3n([C@H]3CC[C@H](O)CC3)c2=O)cn1,0
12,Cc1ccccc1COc1cc(-n2cnc3cc(Cl)ccc32)sc1C(N)=O [GW813349],5
13,COc1ccc(-n2cnc3c(N)ncnc32)cc1 [SKF-97236],0
14,COC(=O)c1c(-c2ccccc2)c2cc(C)ccc2c(=O)n1Cc1ccccc1,0
15,O=C(Nc1n[nH]c2cc(-c3ccccc3F)ccc12)C1CC1 [SB-733371],0
16,COc1cc(Nc2nccc(N3CCC(NC(=O)C4COc5ccccc5O4)C3)n2)cc(OC)c1OC (centres unmarked) [GSK1379761],0
17,O=C(Nc1n[nH]c2nc(-c3ccccc3)c(Cl)cc12)C1CC1 [SB-734909],0
18,O=c1cc(N2CCOCC2)nc2n(Cc3ccc(F)c(Cl)c3)ccn12 [GSK2297099],0
